Measured potencies and affinities stand elsewhere.

The first experiment concerns Staphylococcus aureus. The settings on record: Concentration 32 ug.mL-1;; ASSAY_TEST Inhibition of Bacterial Growth; detection method Absorption (OD600); MEDIA CAMHB; plate type 384well; NBS; CORNING #3640; time 18 hr.
In the case of `Cc1cc(C)c(NC(=O)Cn2nc3ccc(SCc4ccc(Cl)cc4)nn3c2=O)c(C)c1`, the Inhibition (in general, the relative decrease from the control value, in per cent) is reported as -5.02%.

Consider `Cc1ccc(CN(c2ccc(C(C)C)cc2)S(=O)(=O)c2cccn3cnnc23)cc1`, for which the Inhibition amounted to 21.94%.

Regarding `Cc1cc(C)c(NC(=O)Cn2nc3ccc(Sc4cccc(F)c4)nn3c2=O)c(C)c1`, the Inhibition was found to be 3.74%.

As to `CCCN(C)c1nccn2c(=O)n(CC(=O)Nc3cccc(SC)c3)nc12`, the Inhibition is 12.22%.

As to `COc1cccc(-n2ccn3c(SCC(=O)Nc4ccccc4Cl)nnc3c2=O)c1`, the Inhibition was 11.46%.

Turning to `CCCNC(=O)Cn1nc2cc(C)nc(Nc3cc(C)cc(C)c3)n2c1=O`, the Inhibition turned out to be 13.08%.

Turning to `CCC(C)NC(=O)Cn1nc2n(CCC(C)C)c(=O)c3sccc3n2c1=O` (stereo not given), the Inhibition is listed as -2.65%.

Turning to `O=C(Cn1nc2c(Sc3cccc(F)c3)nccn2c1=O)Nc1ccc(Br)cc1`, the Inhibition is 3%.

Consider `COc1ccc(NC(=O)Cn2nc3nc(Nc4ccc(F)cc4)ccn3c2=O)cc1Cl`, for which the Inhibition worked out at 5.78%.

As to `O=c1c2sccc2n2c(=O)n(Cc3cccc(Br)c3)nc2n1Cc1cccs1`, the Inhibition is -27.59%.

`Cc1ccc(C)c(CSc2nnc3c(=O)n(-c4ccc(F)c(F)c4)ccn23)c1`: the Inhibition is 21.94%.

On to `CC(C)CCNC(=O)CSc1nnc2c(=O)n(Cc3ccc(F)cc3)ccn12`, for which the Inhibition is reported as 8.45%.

On to `CCc1nnc2c(SCC(=O)Nc3ccc(C(=O)OC)cc3)nc3ccccc3n12`, for which the Inhibition stood at 1.34%.

Regarding `COCCCNC(=O)CSc1nnc2c(=O)n(Cc3ccccc3F)ccn12`, the Inhibition is recorded as -1.95%.

For `COc1cccc(Cn2nc3ccc(-c4ccccc4)nn3c2=O)c1`, the Inhibition was 13.4%.

Consider `Cc1ccc(-c2cc3c4nn(CC(=O)Nc5ccccc5F)c(=O)n4ccn3n2)cc1C`, for which the Inhibition is listed as -4%.

Regarding `CCc1ccccc1Sc1nccn2c(=O)n(CC(=O)Nc3cccc(Br)c3)nc12`, the Inhibition is reported as 8.83%.

Take `COc1ccc(NC(=O)c2ccc3nn(CC(=O)N4CCN(c5ccccc5)CC4)c(=O)n3c2)cc1`: the Inhibition worked out at 2.28%.

With `COc1cccc(Sc2nc3ccccc3n3c(=O)n(CC(=O)Nc4ccc(C)c(C)c4)nc23)c1`, the Inhibition amounted to 2.16%.

In the case of `COc1cccc(-n2ccn3c(SCC(=O)c4ccc(OC)c(OC)c4)nnc3c2=O)c1`, the Inhibition stood at 10.14%.

Take `CC(C)c1ccc(Cn2c(=O)c3sccc3n3c(SCc4cccc(C(F)(F)F)c4)nnc23)cc1`: the Inhibition came out at 11.56%.

Regarding `Cc1ccc(NC(=O)Cn2nc3c(Sc4ccccc4)nc4ccccc4n3c2=O)cc1C`, the Inhibition is recorded as -2.53%.

In the case of `N#Cc1ccc(NC(=O)Cn2nc3c(SCc4ccc(Cl)cc4)nccn3c2=O)cc1`, the Inhibition worked out at 9.38%.

`CCc1nnc2c(S(=O)(=O)N(Cc3cccc(OC)c3)c3ccccc3)cccn12`: the Inhibition is 13.09%.

As to `COc1cccc(-n2ccn3c(SCc4cccc(C)c4)nnc3c2=O)c1`, the Inhibition was 13.81%.

Turning to `CCc1ccc(N(Cc2ccc(C)cc2)S(=O)(=O)c2cccn3c(CC)nnc23)cc1`, the Inhibition turned out to be 5.86%.

Regarding `O=c1c2nn(Cc3ccc(F)cc3)c(=O)n2ccn1-c1ccccc1`, the Inhibition came out at 14.99%.

As to `COc1cccc(N(Cc2ccc(F)cc2)S(=O)(=O)c2ccc3nncn3c2)c1`, the Inhibition is listed as -0.47%.

On to `O=S(=O)(c1ccc2nncn2c1)N(Cc1cc(F)cc(F)c1)c1cccc(F)c1`, for which the Inhibition was found to be 5.24%.

In the case of `O=C(Cn1nc2c(SC3CCCCC3)nccn2c1=O)N1CCN(c2ccc(F)cc2)CC1`, the Inhibition is reported as 8.31%.

Regarding `Cc1cc(C)cc(Nc2nc(C)cc3nn(CC(=O)NC4CCCCC4)c(=O)n23)c1`, the Inhibition is recorded as 14.04%.

For the compound `Cc1ccc(NC(=O)Cn2nc3c(Sc4ccccc4)nccn3c2=O)c(Br)c1`, the Inhibition is -10.94%.

In the case of `Cc1ccc(NC(=O)Cn2nc3c(N4CCCC(C)C4)nccn3c2=O)cc1C` (stereo not given), the Inhibition was -5.07%.

Take `CC(=O)c1cccc(NC(=O)Cn2nc3c(N4CCN(c5ccccc5C)CC4)nccn3c2=O)c1`: the Inhibition was 17.73%.

On to `COc1cccc(CN(c2cc(C)cc(C)c2)S(=O)(=O)c2cccn3c(C)nnc23)c1`, for which the Inhibition is -0.14%.

On to `Cc1ccc(NC(=O)Cn2nc3c4cc(-c5ccc(C)c(C)c5)nn4ccn3c2=O)c(Cl)c1`, for which the Inhibition is recorded as 9.28%.

For `Cc1ccc(Sc2ccc3nn(CC(=O)Nc4ccc(Br)c(C)c4)c(=O)n3n2)cc1`, the Inhibition is reported as 8.43%.

With `CC(C)(C)Sc1ccc2nn(CC(=O)Nc3ccccc3Cl)c(=O)n2n1`, the Inhibition was found to be 7.11%.

`COc1ccc(-n2ccn3c(=O)n(Cc4ccccc4Cl)nc3c2=O)cc1Cl`: the Inhibition came out at 3.32%.

For `Cc1cc(C)c(NC(=O)Cn2nc3c4cc(-c5ccc(C)c(C)c5)nn4ccn3c2=O)c(C)c1`, the Inhibition was -7.12%.

The next experiment deals with Escherichia coli. The following applies: Concentration 32 ug.mL-1;; ASSAY_TEST Inhibition of Bacterial Growth; detection method Absorption (OD600); MEDIA CAMHB; plate type 384well; NBS; CORNING #3640; time 18 hr.
For the compound `Cc1cc(C)c(NC(=O)Cn2nc3ccc(SCc4ccc(Cl)cc4)nn3c2=O)c(C)c1`, the Inhibition is reported as -8.63%.

Regarding `Cc1ccc(CN(c2ccc(C(C)C)cc2)S(=O)(=O)c2cccn3cnnc23)cc1`, the Inhibition is given as 4.59%.

As to `Cc1cc(C)c(NC(=O)Cn2nc3ccc(Sc4cccc(F)c4)nn3c2=O)c(C)c1`, the Inhibition is on record as -5.92%.

Regarding `CCCN(C)c1nccn2c(=O)n(CC(=O)Nc3cccc(SC)c3)nc12`, the Inhibition is recorded as -2.46%.

On to `COc1cccc(-n2ccn3c(SCC(=O)Nc4ccccc4Cl)nnc3c2=O)c1`, for which the Inhibition was -4.64%.

As for `CCCNC(=O)Cn1nc2cc(C)nc(Nc3cc(C)cc(C)c3)n2c1=O`, the Inhibition is recorded as 0.71%.

Take `CCC(C)NC(=O)Cn1nc2n(CCC(C)C)c(=O)c3sccc3n2c1=O` (stereo not given): the Inhibition is reported as -5.43%.

As for `O=C(Cn1nc2c(Sc3cccc(F)c3)nccn2c1=O)Nc1ccc(Br)cc1`, the Inhibition is recorded as -5.66%.

`COc1ccc(NC(=O)Cn2nc3nc(Nc4ccc(F)cc4)ccn3c2=O)cc1Cl`: the Inhibition was -9.75%.

Regarding `O=c1c2sccc2n2c(=O)n(Cc3cccc(Br)c3)nc2n1Cc1cccs1`, the Inhibition was -23.42%.

With `Cc1ccc(C)c(CSc2nnc3c(=O)n(-c4ccc(F)c(F)c4)ccn23)c1`, the Inhibition is -0.2%.

For the compound `CC(C)CCNC(=O)CSc1nnc2c(=O)n(Cc3ccc(F)cc3)ccn12`, the Inhibition was -0.48%.

Regarding `CCc1nnc2c(SCC(=O)Nc3ccc(C(=O)OC)cc3)nc3ccccc3n12`, the Inhibition is listed as -1.9%.

`COCCCNC(=O)CSc1nnc2c(=O)n(Cc3ccccc3F)ccn12`: the Inhibition came to 0.71%.

In the case of `COc1cccc(Cn2nc3ccc(-c4ccccc4)nn3c2=O)c1`, the Inhibition is recorded as -1.58%.

With `Cc1ccc(-c2cc3c4nn(CC(=O)Nc5ccccc5F)c(=O)n4ccn3n2)cc1C`, the Inhibition is given as -9.57%.

Regarding `CCc1ccccc1Sc1nccn2c(=O)n(CC(=O)Nc3cccc(Br)c3)nc12`, the Inhibition was determined as 2.3%.

For the compound `COc1ccc(NC(=O)c2ccc3nn(CC(=O)N4CCN(c5ccccc5)CC4)c(=O)n3c2)cc1`, the Inhibition is listed as -9.19%.

Consider `COc1cccc(Sc2nc3ccccc3n3c(=O)n(CC(=O)Nc4ccc(C)c(C)c4)nc23)c1`, for which the Inhibition is reported as 0.23%.

As for `COc1cccc(-n2ccn3c(SCC(=O)c4ccc(OC)c(OC)c4)nnc3c2=O)c1`, the Inhibition is on record as 2.93%.

Regarding `CC(C)c1ccc(Cn2c(=O)c3sccc3n3c(SCc4cccc(C(F)(F)F)c4)nnc23)cc1`, the Inhibition is on record as 1.07%.

As for `Cc1ccc(NC(=O)Cn2nc3c(Sc4ccccc4)nc4ccccc4n3c2=O)cc1C`, the Inhibition is -4.65%.

Consider `N#Cc1ccc(NC(=O)Cn2nc3c(SCc4ccc(Cl)cc4)nccn3c2=O)cc1`, for which the Inhibition is -2.23%.

Turning to `CCc1nnc2c(S(=O)(=O)N(Cc3cccc(OC)c3)c3ccccc3)cccn12`, the Inhibition is -2.65%.

Turning to `COc1cccc(-n2ccn3c(SCc4cccc(C)c4)nnc3c2=O)c1`, the Inhibition is -5.33%.

Turning to `CCc1ccc(N(Cc2ccc(C)cc2)S(=O)(=O)c2cccn3c(CC)nnc23)cc1`, the Inhibition is listed as -4.79%.

On to `O=c1c2nn(Cc3ccc(F)cc3)c(=O)n2ccn1-c1ccccc1`, for which the Inhibition is on record as -4.05%.

`COc1cccc(N(Cc2ccc(F)cc2)S(=O)(=O)c2ccc3nncn3c2)c1`: the Inhibition was -9.93%.

Take `O=S(=O)(c1ccc2nncn2c1)N(Cc1cc(F)cc(F)c1)c1cccc(F)c1`: the Inhibition is -5.68%.

On to `O=C(Cn1nc2c(SC3CCCCC3)nccn2c1=O)N1CCN(c2ccc(F)cc2)CC1`, for which the Inhibition is recorded as -3.97%.

With `Cc1cc(C)cc(Nc2nc(C)cc3nn(CC(=O)NC4CCCCC4)c(=O)n23)c1`, the Inhibition is -1.15%.

For `Cc1ccc(NC(=O)Cn2nc3c(Sc4ccccc4)nccn3c2=O)c(Br)c1`, the Inhibition is reported as -14.81%.

Consider `Cc1ccc(NC(=O)Cn2nc3c(N4CCCC(C)C4)nccn3c2=O)cc1C` (stereo not given), for which the Inhibition is -2.82%.

For the compound `CC(=O)c1cccc(NC(=O)Cn2nc3c(N4CCN(c5ccccc5C)CC4)nccn3c2=O)c1`, the Inhibition is listed as 2.22%.

`COc1cccc(CN(c2cc(C)cc(C)c2)S(=O)(=O)c2cccn3c(C)nnc23)c1`: the Inhibition is on record as -8.8%.

Turning to `Cc1ccc(NC(=O)Cn2nc3c4cc(-c5ccc(C)c(C)c5)nn4ccn3c2=O)c(Cl)c1`, the Inhibition was -1.41%.

As to `Cc1ccc(Sc2ccc3nn(CC(=O)Nc4ccc(Br)c(C)c4)c(=O)n3n2)cc1`, the Inhibition was -6%.

`CC(C)(C)Sc1ccc2nn(CC(=O)Nc3ccccc3Cl)c(=O)n2n1`: the Inhibition is -2.79%.

With `COc1ccc(-n2ccn3c(=O)n(Cc4ccccc4Cl)nc3c2=O)cc1Cl`, the Inhibition is given as 3.28%.

Regarding `Cc1cc(C)c(NC(=O)Cn2nc3c4cc(-c5ccc(C)c(C)c5)nn4ccn3c2=O)c(C)c1`, the Inhibition is recorded as -12.18%.

The values are drawn from ChEMBL document CHEMBL4513146, “CO-ADD screening of Karazin Kharkiv National University (Ukraine) compounds”.
